From the supplement of paper PMC10849652 come the findings set out here.

Targets with a hit are over-represented here; the source holds about 8,800 in all. About 0.5% of all pairs of compound and target were hits. Unmarked numbers belong to inactive results.

Chain of UniProt Q9H9Y4 (Q9H9Y4 whole entry, looked up): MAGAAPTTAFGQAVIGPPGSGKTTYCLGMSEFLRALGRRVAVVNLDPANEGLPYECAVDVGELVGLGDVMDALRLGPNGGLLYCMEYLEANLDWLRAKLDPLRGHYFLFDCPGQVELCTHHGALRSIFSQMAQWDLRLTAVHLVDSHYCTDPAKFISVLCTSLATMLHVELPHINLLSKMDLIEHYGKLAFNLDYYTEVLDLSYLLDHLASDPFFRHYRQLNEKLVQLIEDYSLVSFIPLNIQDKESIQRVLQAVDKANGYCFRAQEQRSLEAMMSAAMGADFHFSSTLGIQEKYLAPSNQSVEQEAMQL
Chain of UniProt P43250 (P43250 whole entry, looked up): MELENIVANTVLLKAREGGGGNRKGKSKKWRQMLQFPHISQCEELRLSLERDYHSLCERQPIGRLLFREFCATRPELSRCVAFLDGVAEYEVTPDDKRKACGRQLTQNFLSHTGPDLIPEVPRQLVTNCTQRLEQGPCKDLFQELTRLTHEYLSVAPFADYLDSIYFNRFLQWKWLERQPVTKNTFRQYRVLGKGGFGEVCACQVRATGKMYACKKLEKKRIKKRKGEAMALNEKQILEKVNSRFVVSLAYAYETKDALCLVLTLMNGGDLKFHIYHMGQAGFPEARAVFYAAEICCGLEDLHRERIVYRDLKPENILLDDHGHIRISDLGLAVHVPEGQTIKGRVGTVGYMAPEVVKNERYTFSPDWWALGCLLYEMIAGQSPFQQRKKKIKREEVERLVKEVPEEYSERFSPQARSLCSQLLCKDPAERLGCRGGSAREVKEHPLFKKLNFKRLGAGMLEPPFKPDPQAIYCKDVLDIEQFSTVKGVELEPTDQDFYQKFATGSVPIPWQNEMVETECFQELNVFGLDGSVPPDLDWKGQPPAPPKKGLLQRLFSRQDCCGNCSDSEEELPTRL
Chain of UniProt P62873 (P62873 whole entry, looked up): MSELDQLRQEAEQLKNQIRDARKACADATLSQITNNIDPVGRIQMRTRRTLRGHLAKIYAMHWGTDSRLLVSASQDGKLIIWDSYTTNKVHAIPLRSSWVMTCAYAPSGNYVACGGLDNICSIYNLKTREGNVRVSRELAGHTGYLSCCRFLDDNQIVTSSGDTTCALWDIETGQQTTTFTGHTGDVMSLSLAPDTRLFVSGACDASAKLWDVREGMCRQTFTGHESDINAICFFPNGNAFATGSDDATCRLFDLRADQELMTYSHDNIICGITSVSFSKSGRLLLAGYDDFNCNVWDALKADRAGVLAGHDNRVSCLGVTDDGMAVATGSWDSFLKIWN
Chain of UniProt P22692 (P22692 whole entry, looked up): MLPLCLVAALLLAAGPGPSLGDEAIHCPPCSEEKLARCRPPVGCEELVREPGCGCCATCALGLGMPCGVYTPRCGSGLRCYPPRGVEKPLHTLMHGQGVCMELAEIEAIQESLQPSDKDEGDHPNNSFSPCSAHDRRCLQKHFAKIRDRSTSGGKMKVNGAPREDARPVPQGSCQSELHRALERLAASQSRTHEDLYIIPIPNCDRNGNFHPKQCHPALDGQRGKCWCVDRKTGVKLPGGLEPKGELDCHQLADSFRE
Chain of UniProt Q96A47 (Q96A47 whole entry, looked up): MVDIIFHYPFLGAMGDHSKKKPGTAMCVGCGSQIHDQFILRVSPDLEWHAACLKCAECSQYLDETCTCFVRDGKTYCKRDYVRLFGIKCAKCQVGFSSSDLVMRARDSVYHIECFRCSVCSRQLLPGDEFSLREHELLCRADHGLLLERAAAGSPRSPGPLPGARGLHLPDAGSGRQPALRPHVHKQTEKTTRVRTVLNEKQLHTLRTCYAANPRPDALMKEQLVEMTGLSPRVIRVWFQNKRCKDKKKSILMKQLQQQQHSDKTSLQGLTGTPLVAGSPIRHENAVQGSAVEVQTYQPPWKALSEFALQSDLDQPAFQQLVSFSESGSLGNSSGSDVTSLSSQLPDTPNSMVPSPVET
Chain of UniProt Q99714 (Q99714 whole entry, looked up): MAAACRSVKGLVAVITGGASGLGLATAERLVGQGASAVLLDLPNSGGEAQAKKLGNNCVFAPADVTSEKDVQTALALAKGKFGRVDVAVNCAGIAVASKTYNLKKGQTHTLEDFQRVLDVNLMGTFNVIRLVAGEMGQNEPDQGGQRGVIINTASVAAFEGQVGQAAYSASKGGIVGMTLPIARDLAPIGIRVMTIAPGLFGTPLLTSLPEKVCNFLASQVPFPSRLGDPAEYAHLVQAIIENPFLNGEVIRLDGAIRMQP

Compound in this test: c1ccc([C@@H]2C[C@H]2NC2CCNCC2)cc1
The test is described as follows: log2 fold change, soluble protein after heating vs DMSO (PISA); higher = thermal stabilisation; K562 lysate, 10 uM; active = over 0.2 and 3.5 SD of the protein, either way, in both replicates (recomputed). The procedure, abridged: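 K562 pellets were dounce-homogenised in PBS pH 7.4 containing 1 mM MgCl2, and the crude extract, at 1 mg/mL protein, was exposed to 10 μM compound for 30 min. Aliquots were heated for 3 min across 48°C-58°C, pooled, brought to 0.5% NP-40 at 4°C and spun at 21,000xg for 90 min, with the supernatant taken as soluble protein. TMTpro 16plex LC-MS/MS with equalised channel sums quantified that protein. Values are log-two fold changes in thermal stability relative to solvent controls, taken from duplicates.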
With GNB1 (UniProt P62873), the log2 fold change is -0.329.

In the case of GPN2 (UniProt Q9H9Y4), the log2 fold change was -0.034.

Turning to GRK6 isoform 2 (UniProt P43250), the log2 fold change is -0.018.

For the target HSD17B10 (UniProt Q99714), the log2 fold change is 0.003.

For ISL2 (UniProt Q96A47), the log2 fold change was 0.207.

For the target IMPDH2 (UniProt H0Y4R1), the log2 fold change was -0.203.

Regarding IGFBP4 (UniProt P22692), the log2 fold change was -0.171.
